The values below come from PubChem BioAssay (NCATS).

Inconclusive results are not listed. The source made the active and inactive calls. Unless noted, the call rests on the fitted dose curve; in most records, active means well fitted curve in the direction sought with a large enough effect; inconclusive means small, poorly fitted or top-dose-only effect, or another doubt; inactive means no such curve, though single readings can be large; an effect the other way counts as inactive or inconclusive.

Test [1] is described as follows: Primary qHTS for inhibitors of nuclear receptor binding SET domain protein 2 (NSD2) in an RCH-ACV wild type WT cells (2C) (AID 1645877). Further: nearly all actives have a fitted effect of over 70% in size.
Test [2] deals with Rap guanine nucleotide exchange factor 3 (Homo sapiens) (UniProt O95398). Briefly: Confirmatory qHTS for antagonist of cAMP-regulated guanine nucleotide exchange factor 3 (EPAC1) (AID 1645880). Further: potency means the concentration at half of the fitted maximal effect; nearly all actives have a fitted effect of over 55% in size. Summed up: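 Released BODIPY-GDP fluoresces less than Rap1-bound BODIPY-GDP; the signal is followed at 480/540 nm at 5-min intervals over 30 min, after 5 min at room temperature. Reactions contain 100 nM EPAC1, 250 nM RAP1B-BODIPY-GDP and 50 uM GDP; results are normalized to ATA and DMSO.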

Test [3] shares this target. Kind of test: Confirmatory qHTS for agonist of cAMP-regulated guanine nucleotide exchange factor 3 (EPAC1) (AID 1645881).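 Further: EPAC1 catalysed release of BODIPY-GDP from Rap1B seen as fluorescence loss; 100% = effect of cAMP agonist control; nearly all actives have a fitted effect of over 75% in size.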
Test [4] addresses Rap guanine nucleotide exchange factor 4 (Homo sapiens) (UniProt Q8WZA2). Kind of test: Confirmatory qHTS for agonist of cAMP-regulated guanine nucleotide exchange factor 4 (EPAC2) (AID 1645884).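 Further: nucleotide exchange releases bodipy-GDP from Rap1 and this lowers its fluorescence; on the % scale 0 is the no-effect control and ±100 the full control effect; nearly all actives have a fitted effect of over 65% in size.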
Test [5] has the same target. Kind of test: Confirmatory qHTS for antagonist of cAMP-regulated guanine nucleotide exchange factor 4 (EPAC2) (AID 1645885). Further: potency means the concentration at half of the fitted maximal effect; nearly all actives have a fitted effect of over 25% in size.
Test [6] has as its target Metallo-beta-lactamase type 2 (Klebsiella pneumoniae) (UniProt C7C422). Kind of test: qHTS to identify inhibitors of the New Delhi Metallo-beta-lactamase (NDM): assay validation screen against the NCATS LOPAC Collection (AID 1794843).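 Further: nitrocefin turnover by NDM-1 measured as 485 nm absorbance at plateau; on the % scale 0 is the no-effect control and ±100 the full control effect.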 Put shortly: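 Enzyme 2 nM final, 50 mM HEPES pH 7.0, 1 uM ZnSO4, 0.01% Tween20; cpds in DMSO, preincub w/ enzyme; + nitrocefin (50 uM stock); A485 at plateau; no-enzyme column as blank.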

For test [7], the target named is Glutathione peroxidase 1 (Homo sapiens) (UniProt P07203). Kind of test: Primary qHTS Assay for Inhibitors of Recombinant Selenoprotein Glutathione Peroxidase 1 (GPX1) (AID 1845191). Further: nearly all actives have a fitted effect of over 65% in size. Summed up:
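NADPH consumption tracked by fluorescence at 340/450 nm between t=0 and t=15 min, room temperature. Final mix: 10 nM GPX1, 100 nM glutathione reductase, 1 mM GSH, 0.5 mM NADPH, 0.5 mM cumene hydroperoxide, 0.01% BSA; 30 min compound–enzyme preincubation.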

Test [8] concerns the target Catechol O-methyltransferase (Homo sapiens) (UniProt P21964). Briefly: Confirmatory Screen for Target Class Profiling of Small Molecule Inhibitors of Methyltransferases (AID 1745852; calls by dose curve; further: potency means the concentration at half of the fitted maximal effect; on activity change, negative = inhibition: on the % scale 0 is the no-effect control and ±100 the full control effect). The settings on record: MTase-Glo luminescence, SAH detection, recombinant enzyme; measured here: COMT max response; stronger effect = lower value.
In test [9] the target is Guanidinoacetate N-methyltransferase (Homo sapiens) (UniProt Q14353). The description is as above. The settings on record: MTase-Glo luminescence, SAH detection, recombinant enzyme; activity change, negative = inhibition: at 57.3 µM (top of the series).
For test [10], the target named is Nicotinamide N-methyltransferase (Homo sapiens) (UniProt P40261). Described as above. The settings on record: MTase-Glo luminescence, SAH detection, recombinant enzyme; measured here: NNMT max response; stronger effect = lower value.
The target of test [11] is Phenylethanolamine N-methyltransferase (Homo sapiens) (UniProt P11086). Described as above. The settings on record: MTase-Glo luminescence, SAH detection, recombinant enzyme; measured here: PNMT max response; stronger effect = lower value.
A short description of test [12]: NCATS anti-infectives library activity on HEK293 viability as a counter-qHTS vs the C. elegans viability qHTS (AID 1745854). Further: on the % scale 0 is the no-effect control and ±100 the full control effect. Put shortly:
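CellTiter-Glo luminescence, read on a CCD imager, scored viability of HEK293 cells after 24 hr compound exposure at 37C. Library tested in several concentrations, 1:5 steps, up to 41.7 uM; digitonin served as control.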

The nature of test [13]: NCATS anti-infectives library activity on the primary C. elegans qHTS viability assay (AID 1745855; calls by dose curve). The conditions noted are these: C. elegans worm area imaging, day 7; at 41.8 µM (top of the series) unless noted. Summed up:
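Titration-based screen in worms: eggs hatched overnight in M9, L1 larvae fed TOP10 capsules in S medium with compound, incubated 21 °C for 7 days; fluorescent objects gated by size and intensity at days 0, 3 and 7.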

Metallo-beta-lactamase type 2 (Klebsiella pneumoniae), sequence (C7C422 whole entry, looked up): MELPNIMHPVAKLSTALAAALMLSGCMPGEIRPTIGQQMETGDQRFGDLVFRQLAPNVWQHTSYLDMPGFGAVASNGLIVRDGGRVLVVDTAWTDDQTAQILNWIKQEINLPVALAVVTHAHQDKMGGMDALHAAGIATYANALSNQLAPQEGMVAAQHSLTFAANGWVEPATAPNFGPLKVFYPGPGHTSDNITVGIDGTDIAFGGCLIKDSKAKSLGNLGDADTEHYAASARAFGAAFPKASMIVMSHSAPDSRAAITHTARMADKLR
Catechol O-methyltransferase (Homo sapiens), sequence (P21964 whole entry, looked up): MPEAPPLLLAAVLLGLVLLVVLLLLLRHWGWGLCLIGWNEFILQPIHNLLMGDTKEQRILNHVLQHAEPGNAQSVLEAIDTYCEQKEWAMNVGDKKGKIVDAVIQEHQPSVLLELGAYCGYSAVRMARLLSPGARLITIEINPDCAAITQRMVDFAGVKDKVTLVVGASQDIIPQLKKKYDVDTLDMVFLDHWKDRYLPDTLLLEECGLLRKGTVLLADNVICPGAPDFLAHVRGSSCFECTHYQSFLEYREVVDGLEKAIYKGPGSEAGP
Glutathione peroxidase 1 (Homo sapiens), sequence (P07203 whole entry, looked up): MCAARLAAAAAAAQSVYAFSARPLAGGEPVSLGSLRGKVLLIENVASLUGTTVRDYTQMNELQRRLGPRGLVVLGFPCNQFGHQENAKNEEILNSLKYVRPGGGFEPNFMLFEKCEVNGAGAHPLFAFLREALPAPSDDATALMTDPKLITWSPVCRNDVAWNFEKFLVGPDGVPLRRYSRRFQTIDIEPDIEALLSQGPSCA
Phenylethanolamine N-methyltransferase (Homo sapiens), sequence (P11086 whole entry, looked up): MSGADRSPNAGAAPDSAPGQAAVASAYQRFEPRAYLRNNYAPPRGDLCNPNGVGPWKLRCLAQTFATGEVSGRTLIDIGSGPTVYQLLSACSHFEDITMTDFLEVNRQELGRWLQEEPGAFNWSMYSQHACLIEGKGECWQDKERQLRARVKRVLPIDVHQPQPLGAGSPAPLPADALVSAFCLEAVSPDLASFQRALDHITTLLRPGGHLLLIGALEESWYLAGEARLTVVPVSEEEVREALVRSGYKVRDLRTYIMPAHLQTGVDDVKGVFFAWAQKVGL
Nicotinamide N-methyltransferase (Homo sapiens), sequence (P40261 whole entry, looked up): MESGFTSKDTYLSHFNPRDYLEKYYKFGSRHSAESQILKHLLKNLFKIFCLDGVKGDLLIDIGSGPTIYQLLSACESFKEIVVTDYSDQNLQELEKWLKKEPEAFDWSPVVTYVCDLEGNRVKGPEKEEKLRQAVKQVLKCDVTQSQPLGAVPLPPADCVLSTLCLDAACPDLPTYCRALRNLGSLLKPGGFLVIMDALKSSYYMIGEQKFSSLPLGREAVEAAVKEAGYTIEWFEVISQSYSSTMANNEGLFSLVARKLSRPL
Rap guanine nucleotide exchange factor 3 (Homo sapiens), sequence (O95398 whole entry, looked up): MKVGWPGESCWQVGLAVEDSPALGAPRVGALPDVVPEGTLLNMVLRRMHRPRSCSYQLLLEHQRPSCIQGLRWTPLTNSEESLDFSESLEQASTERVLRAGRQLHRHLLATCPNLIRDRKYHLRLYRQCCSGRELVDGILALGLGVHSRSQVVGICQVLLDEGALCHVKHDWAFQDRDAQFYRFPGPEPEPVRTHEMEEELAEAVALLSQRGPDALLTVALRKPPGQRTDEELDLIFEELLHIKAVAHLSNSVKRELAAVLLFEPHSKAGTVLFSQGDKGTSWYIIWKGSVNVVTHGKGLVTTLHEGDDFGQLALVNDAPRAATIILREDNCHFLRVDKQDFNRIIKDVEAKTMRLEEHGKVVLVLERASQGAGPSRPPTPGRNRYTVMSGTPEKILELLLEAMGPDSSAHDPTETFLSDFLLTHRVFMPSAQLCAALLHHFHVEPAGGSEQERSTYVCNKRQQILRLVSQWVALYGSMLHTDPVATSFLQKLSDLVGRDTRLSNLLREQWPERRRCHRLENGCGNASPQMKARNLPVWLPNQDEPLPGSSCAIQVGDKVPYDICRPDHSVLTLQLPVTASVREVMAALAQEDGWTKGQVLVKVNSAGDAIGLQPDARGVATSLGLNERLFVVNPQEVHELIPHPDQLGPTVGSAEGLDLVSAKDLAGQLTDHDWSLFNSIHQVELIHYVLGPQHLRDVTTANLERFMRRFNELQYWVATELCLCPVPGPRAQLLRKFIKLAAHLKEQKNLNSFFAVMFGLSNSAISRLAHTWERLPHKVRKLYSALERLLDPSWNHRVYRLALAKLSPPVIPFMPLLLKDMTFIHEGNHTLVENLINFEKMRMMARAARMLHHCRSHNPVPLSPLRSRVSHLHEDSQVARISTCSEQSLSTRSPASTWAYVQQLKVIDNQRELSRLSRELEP
Rap guanine nucleotide exchange factor 4 (Homo sapiens), sequence (Q8WZA2 whole entry, looked up): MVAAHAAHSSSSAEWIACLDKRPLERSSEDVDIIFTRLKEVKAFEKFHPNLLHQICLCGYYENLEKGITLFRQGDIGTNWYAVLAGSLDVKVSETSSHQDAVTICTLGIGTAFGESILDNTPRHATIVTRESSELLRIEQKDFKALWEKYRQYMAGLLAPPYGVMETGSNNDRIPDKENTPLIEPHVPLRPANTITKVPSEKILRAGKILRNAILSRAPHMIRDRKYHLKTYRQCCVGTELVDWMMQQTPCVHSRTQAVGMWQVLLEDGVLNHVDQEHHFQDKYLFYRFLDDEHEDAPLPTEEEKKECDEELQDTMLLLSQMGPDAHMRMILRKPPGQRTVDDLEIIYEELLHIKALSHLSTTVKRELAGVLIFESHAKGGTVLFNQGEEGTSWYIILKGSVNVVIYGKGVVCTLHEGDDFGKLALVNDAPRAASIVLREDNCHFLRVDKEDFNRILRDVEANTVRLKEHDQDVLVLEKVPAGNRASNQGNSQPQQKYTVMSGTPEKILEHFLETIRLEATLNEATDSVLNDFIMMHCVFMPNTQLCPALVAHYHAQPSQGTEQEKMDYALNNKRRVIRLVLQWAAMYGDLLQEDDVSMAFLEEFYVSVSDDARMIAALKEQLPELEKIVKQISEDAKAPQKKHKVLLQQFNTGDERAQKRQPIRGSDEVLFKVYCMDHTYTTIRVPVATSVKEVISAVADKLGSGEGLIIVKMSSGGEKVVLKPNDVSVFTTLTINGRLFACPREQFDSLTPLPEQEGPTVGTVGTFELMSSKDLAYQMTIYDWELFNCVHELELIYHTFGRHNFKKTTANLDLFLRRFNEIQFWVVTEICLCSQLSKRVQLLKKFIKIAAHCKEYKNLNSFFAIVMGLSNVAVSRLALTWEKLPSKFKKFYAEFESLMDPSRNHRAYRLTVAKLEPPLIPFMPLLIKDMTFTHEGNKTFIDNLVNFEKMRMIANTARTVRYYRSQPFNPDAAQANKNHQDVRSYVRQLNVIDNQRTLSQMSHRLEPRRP

In the case of `O=C1Nc2ccc(I)cc2/C1=C/c1cc(Br)c(O)c(Br)c1`, the Potency result in [1], in test [3], in test [4], in test [6] and in [7] was “inactive” each time. For the same compound, the Potency in [2] was 19.8 µM (active); in test [5] it was 35 µM (active).

Consider `CC[C@@H]1Cc2cc(O)ccc2C2=C1c1ccc(O)cc1C[C@H]2CC`, for which the activity in test [8] is 9.67%; in test [10], -26.8%; in [11], -50.4%. For the same compound, the Potency in test [9] is 43.2 µM (active). For the same compound, the Potency entry in [6] was “inactive”.

On to `COc1cc(/C=C(\C#N)C(=O)c2ccc(O)c(O)c2)cc(I)c1O`, for which the values for the activity in [8], in test [10] and in test [11] were 13.9%, -5.85% and 1.08%, respectively. For the same compound, the Potency in test [9] was 24.3 µM (active). Also, the Potency result in [6] is “inactive”.

Regarding `C=CCN1CCc2cc(O)c(O)cc2C(c2ccccc2)C1` (stereo not drawn), the activity is 101% in test [8], -4.37% in test [10] and -2.84% in test [11]. The activity change, negative = inhibition in [9] turned out to be 8.51%. Also, the Potency result in [6] and in [7] was “inactive” throughout.

For the compound `CC1CCN=C(N)S1` (stereo not drawn), the activity in [8] was 4.68%; in [10] it was -17.8%; in test [11], -0.769%. In addition, the activity change, negative = inhibition in [9] is 0.929%. For the same compound, the Potency result in [6] and in test [7] was “inactive” throughout.

On to `Oc1cc(O)c2c(c1)O[C@H](c1ccc(O)c(O)c1)[C@@H](O)C2`, for which the activity was 171% in test [8], -7.72% in test [10] and 7.68% in test [11]. Besides, in [9], the activity change, negative = inhibition was found to be 4.5%. Further, the outcome in [12] and in test [13] was “inactive” in each case. In addition, the Potency entry in test [6] and in test [7] was “inactive” each time.

Turning to `NC/C=C\C(=O)O`, the values for the activity in test [8], in [10] and in test [11] were -3.77%, -7.89% and 2.22%, respectively. Further, in test [9], the activity change, negative = inhibition is 4.36%. For the same compound, the Potency result in [6] and in test [7] was “inactive” throughout.

As for `CCN(CC)CCCCCCCCOC(=O)c1cc(OC)c(OC)c(OC)c1`, the activity is 8.45% in test [8], -0.607% in test [10] and 0.819% in test [11]. In test [9], the activity change, negative = inhibition was 4.66%. Also, the Potency result in test [6] and in [7] was “inactive” in each case.

On to `CC1=C(/C=C/C(C)=C/C=C/C(C)=C\C(=O)O)C(C)(C)CCC1`, for which the Potency entry in [1], in test [6] and in [7] was “inactive” each time.

As for `NS(=O)(=O)c1cccc2c1c([N+](=O)[O-])cc1nc(O)c(O)nc12`, the activity in test [8] was -92.9%; in [10], -6.69%; in [11], 1.61%. In addition, in test [9], the activity change, negative = inhibition is 0.0632%. The Potency entry in test [6] and in test [7] was “inactive” in each case.

Take `Cn1c(=O)c2[nH]c(-c3ccc(S(=O)(=O)O)cc3)nc2n(C)c1=O`: the activity is -8.67% in [8], -17.8% in test [10] and -5.47% in test [11]. For the same compound, the activity change, negative = inhibition in [9] was 1.75%. The Potency result in [6] was “inactive”.
